Screening results deposited in PubChem BioAssay by National Center for Advancing Translational Sciences (NCATS).
DT40 TDP1 CPT – qHTS for Inhibitors of human tyrosyl-DNA phosphodiesterase 1 (TDP1): qHTS in cells in presence of CPT; chicken DT40 Tdp1-/-;hTDP1 cells + 20 nM CPT, ATP luminescence, 48 h; Potency, µM (highest dose often 46.2 µM), for the others: at the top dose activity change, negative = growth inhibition, most hits filed as inhibitors; hit rate 12% among 420,000; further: potency means the concentration at half of the fitted maximal effect; on the % scale 0 is the no-effect control and ±100 the full control effect; nearly all actives have a fitted effect of over 55% in size
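Chicken DT40 Tdp1-/- cells complemented with human TDP1, 400 cells/well, exposed to compounds plus 20 nM camptothecin for at least 48 h at 37 C; viability read as ATP content by CellTiter-Glo luminescence.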
TDP1 cell noCPT – qHTS for Inhibitors of human tyrosyl-DNA phosphodiesterase 1 (TDP1): qHTS in cells in absence of CPT; hit rate 15% among 420,000; DT40 Tdp1-/- hTDP1 cells, no CPT, ATP luminescence, 48 h; Potency, µM (highest dose often 46.2 µM), inactives show at the top dose activity change, negative = growth inhibition, actives largely listed as inhibitors; further: potency means the concentration at half of the fitted maximal effect; on the % scale 0 is the no-effect control and ±100 the full control effect; nearly all actives have a fitted effect of over 55% in size
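Chicken DT40 Tdp1-/- cells complemented with human TDP1, screened without camptothecin (DMSO vehicle only), 400 cells/well. Compounds pin-transferred, cells incubated at 37 °C for at least 48 hr. Growth read as ATP-dependent luminescence (CellTiter-Glo, 30 min at RT).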
HepG2 viability – qHTS for Inhibitors of TGF-b: Cytotox Counterscreen; HepG2 CAGA-GFP viability, ATP luminescence, 18 h; hit rate 0.76% among 410,000; Potency, µM (series often up to 46.1 µM), inactives show at the top dose activity change, negative = cytotoxicity, actives largely listed as cytotoxic; further: potency means the concentration at half of the fitted maximal effect
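CellTiter-Glo luminescence gave cytotoxicity after 18 hours at 37 degrees C. The cells were HepG2 CAGA-GFP in 1% FBS DMEM, stimulated with 500 pg/mL TGF-beta after compound addition. %Activity was normalised to no-cell wells (complete cell-killing) and DMSO (no toxicity), and curves were fitted and classified.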
TDP1 inh – qHTS Assay for Inhibitors of Tyrosyl-DNA Phosphodiesterase (TDP1) | Potency, µM (highest dose often 130 µM), for the others: at the top dose activity change, negative = inhibition, actives largely listed as inhibitors | AID 485290, 2010 | hit rate 0.28% among 350,000 | recombinant TDP1, AlphaScreen DNA substrate cleavage | Tyrosyl-DNA phosphodiesterase 1 (Homo sapiens), Q9NUW8; further: potency means the concentration at half of the fitted maximal effect; on the % scale 0 is the no-effect control and ±100 the full control effect; nearly all actives have a fitted effect of over 40% in size
Target sequence (Q9NUW8 whole entry, looked up): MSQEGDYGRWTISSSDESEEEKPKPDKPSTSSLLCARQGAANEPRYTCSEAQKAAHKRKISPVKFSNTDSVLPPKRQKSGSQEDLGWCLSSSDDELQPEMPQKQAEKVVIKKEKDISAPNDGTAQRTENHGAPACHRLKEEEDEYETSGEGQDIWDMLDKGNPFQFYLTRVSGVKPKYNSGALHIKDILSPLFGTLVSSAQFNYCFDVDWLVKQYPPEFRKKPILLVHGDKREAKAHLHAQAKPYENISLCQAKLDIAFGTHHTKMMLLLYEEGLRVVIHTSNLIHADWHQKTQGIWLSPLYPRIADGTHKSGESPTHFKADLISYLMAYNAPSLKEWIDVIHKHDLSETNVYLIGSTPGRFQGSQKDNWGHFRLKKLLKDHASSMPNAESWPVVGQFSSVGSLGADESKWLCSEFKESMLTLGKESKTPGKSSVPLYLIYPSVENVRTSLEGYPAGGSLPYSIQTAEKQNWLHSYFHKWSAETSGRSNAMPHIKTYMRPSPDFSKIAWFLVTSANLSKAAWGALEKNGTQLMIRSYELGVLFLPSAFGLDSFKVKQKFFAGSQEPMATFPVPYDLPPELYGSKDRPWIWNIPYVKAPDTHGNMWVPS
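Recombinant human Tdp1 (E. coli-expressed, 1 nM final) preincubated with compounds 15 min at room temperature, then 5'-biotin/3'-phosphotyrosine-FITC DNA substrate (15 nM final) added for 5 min. AlphaScreen beads (10 ug/ml final) added 10 min; cleavage lowers signal.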
TGFb inhibitor – qHTS for Inhibitors of TGF-b | hit rate 1.2% among 410,000 | HepG2 CAGA-GFP TGF-b/SMAD3 reporter, GFP fluorescence, 18 h; TGF-beta stimulated, 500 pg/mL final | AID 588855, 2011 | Potency, µM (top dose mostly 46.1 µM), without a hit: at the highest dose activity, negative = inhibition, most hits filed as inhibitors; further: potency means the concentration at half of the fitted maximal effect; on the % scale 0 is the no-effect control and ±100 the full control effect; nearly all actives have a fitted effect of over 65% in size
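GFP signal (ex488/em500-530) from TGF-beta-stimulated HEPG2 CAGA-GFP cells, 500 pg/mL final, 18 h at 37 degrees C in DMEM plus 1% FBS, normalized to unstimulated and DMSO-stimulated controls.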
IL1B secr inh – qHTS for Inhibitors of Inflammasome Signaling: IL-1-beta AlphaLISA Primary Screen; THP-1 LPS/ATP IL-1B secretion, AlphaLISA, 16 h; hits give low values; activity change, % at 57.5 µM; hit rate 4.7% among 360,000; AID 743279, 2014; in the data active means activity change below about -50%; inconclusive means mostly about -30% to -49%; further: on the % scale 0 is the no-effect control and ±100 the full control effect
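Secreted IL-1B measured by AlphaLISA bead assay after 16 h compound exposure of THP-1 cells; compounds (final up to 57.5 uM) added 1 h before LPS (250 ng/mL) and ATP (1.25 mM) stimulation; lower signal means less secretion.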
* marks the source's active call; other numbers are inactive results; ? = inconclusive; nt = no result shown; [ ] = dose if it differs, or a comment. Most compounds without a hit are left out; they make up all but 18% or so of the library. Unless noted, the call rests on the fitted dose curve; in most records, active means well fitted curve in the direction sought with a large enough effect; inconclusive means small, poorly fitted or top-dose-only effect, or another doubt; inactive means no such curve, though single readings can be large; an effect the other way counts as inactive or inconclusive.

SMILES	DT40 TDP1 CPT	TDP1 cell noCPT	HepG2 viability	TDP1 inh	TGFb inhibitor	IL1B secr inh
NC(c1ccccc1)c1csc(Nc2ccc(C(F)(F)F)cn2)n1 (stereo unspecified)	?	13µM*	-125.3%	nt	?	?
CC1CCCN(C(=O)C(C)Nc2cc(Cl)ccc2N2CCOCC2)C1 (stereo unspecified)	-27.8%	?	-5.7%	6.9%	8.3%	-21.5
c1ccc(-c2nnsc2-c2ncc[nH]2)cc1	2.4%	-10.5%	-0.8%	0.0%	19.1%	13.2
Cc1cc(N2CCN(Cc3cn(C)nc3-c3ccccc3F)CC2)cc(C)n1	5.8µM*	5.8µM*	-1.7%	-2.6%	-6.1%	?
O=C(COC(=O)c1ccc(O)cc1O)Nc1ccc2ccccc2c1	14.6µM*	13µM*	-55.9%	-6.7%	?	23.2
Cc1ccc(-n2ncc(C(=O)N3CCN(c4cc(Cl)ccc4C)CC3)c2C2CCN(C(=O)OC(C)(C)C)CC2)cc1	?	-23.7%	-8.9%	1.1%	-17.3%	nt
O=C(COc1ccc(C(=O)O)cc1)Nc1cccc(C(F)(F)F)c1	-20.6%	-13.3%	-6.0%	-5.8%	4.4%	49.3
COCCCNC(=O)Cn1ccc(NC(=O)OCc2ccccc2)nc1=O	1.6%	7.6%	3.4%	3.0%	18.4%	29.2
O=C(CCCC(=O)N1CCc2ccccc21)N1CCc2ccccc21	-3.9%	-11.2%	-0.6%	-4.1%	-7.7%	5.8
COc1ccc(Cc2c(-c3ccccc3)nc3c(C)cc(Br)cn23)c(C)c1	16.4µM*	?	-18.8%	nt	?	33.8
CCc1nc2c(OCC=C(C)C)cccn2c1N(C)C(=O)c1ccc(OC)cc1	23.1µM*	13µM*	-25.3%	nt	-25.7%	62.7
CCCN(CCC)S(=O)(=O)c1ccc(C)cc1	-5.0%	-20.2%	-0.9%	nt	7.8%	12.5
CC(=O)Nc1ccc2c(c1)n(C)c(=O)n2C	2.6%	-3.4%	2.0%	3.3%	-3.9%	18.9
O=C(NCCc1ccccc1)C1Cc2c(-c3ccccc3Oc3ccccc3)ccnc2O1 (stereo unspecified)	16.4µM*	?	-43.3%	nt	?	-29.0
Cc1oc2ncn(CC(C)C)c(=O)c2c1C(=O)N(Cc1ccccc1)C(C)C	-23.3%	?	-3.6%	-6.3%	?	nt
CCOc1cc(/C=C2\SC(=N)N(c3nccs3)C2=O)ccc1OCCN1CCOCC1	16.4µM*	20.6µM*	-24.5%	12.7%	0.0%	-19.5
COC(=O)c1ccc(Cn2nnc3ccccc32)cc1	-17.2%	?	-6.2%	1.9%	2.1%	17.4
CCOC(=O)C1CCN(C(c2cccc(F)c2)c2c(O)cc(C)n(CCOC)c2=O)CC1 (stereo unspecified)	5.5%	-0.5%	-1.5%	0.0%	-5.4%	nt
O=S1(=O)CCO[C@H]2CCCC[C@@H]2N1Cc1cccc(F)c1	-28.6%	-17.7%	-1.9%	nt	14.1%	nt
O=c1[nH]cnc2c1cnn2Cc1ccccc1Cl	-4.6%	16.6%	-0.6%	nt	1.1%	-1.7
O=C(NC(=O)c1ccccc1)Nc1ccc(-n2nc(C(F)(F)F)cc2C(F)(F)F)cc1	8.2%	0.6%	1.7%	3.2%	-19.2%	nt
CN1CCN(c2ccc(Cl)cc2NC(=O)c2ccc(S(=O)(=O)N3CCCCCC3)cc2)CC1	?	16.4µM*	-2.2%	3.1%	0.1%	0.0
Cc1ccc(F)cc1C(=O)N1CCCC(c2cc(C(=O)NCc3ccc(F)cc3)no2)C1 (stereo unspecified)	?	14.6µM*	-13.4%	nt	-25.8%	?
CCOC(=O)CSc1nc2c(c(=O)[nH]1)C(C)(CC)Cc1ccccc1-2 (stereo unspecified)	?	16.4µM*	-7.2%	nt	-6.5%	73.0
COc1ccc(S(=O)(=O)N2CCN(CC(=O)Nc3cc(C(F)(F)F)ccc3Cl)CC2)cc1	?	10.3µM*	1.0%	0.0%	-4.7%	-16.7
SMILES	DT40 TDP1 CPT	TDP1 cell noCPT	HepG2 viability	TDP1 inh	TGFb inhibitor	IL1B secr inh
COc1cc(-c2ccc3oc(-c4cccc(C)c4)c(C#CC4(O)CCCCC4)c3c2)cc(OC)c1OC	16.4µM*	16.4µM*	-15.4%	2.6%	?	-62.7*
COc1cc2c(cc1OC)C(c1ccc(N)cc1)=NNC(=O)C2	21.1µM*	14.6µM*	nt	9.8%	nt	nt
CC(C)(C)NC(=O)CCSc1nc(-c2ccc3c(c2)OCO3)cc(C(F)(F)F)n1	nt	nt	-1.9%	0.0%	1.1%	nt
CCOC(=O)c1cc2ccccc2n1C1CCN(CCc2ccccc2)CC1	9.2µM*	7.31µM*	nt	nt	nt	-18.9
CN(Cc1ccccc1)C(=O)CSc1nc2c(c(C(F)(F)F)n1)CCc1ccccc1-2	29.1µM*	?	-0.6%	nt	2.3%	?
CCOc1ccc(-n2c(=S)sc3c(=O)[nH]c(SCC(=O)C(C)(C)C)nc32)cc1	25.9µM*	18.4µM*	-8.7%	5.3%	?	36.4
CN(CC(=O)Nc1ncn[nH]1)S(=O)(=O)c1ccc(Cl)cc1	0.8%	7.5%	20.4%	4.5%	27.7%	-0.4
O=C(Cn1c(=O)n(CC2CCC(C(=O)NCCc3ccccc3)CC2)c(=O)c2ccccc21)Nc1ccccc1 (stereo unspecified)	-19.7%	-5.3%	-13.9%	2.5%	?	nt
CCCCCCCOc1ccc(C2CC(=O)N(C)C2=O)cc1 (stereo unspecified)	-2.2%	?	-17.8%	-11.9%	0.8%	-75.6*
